# IL-1B inflam inh: inhibitors of inflammasome signaling (IL-1 beta secretion). activity change, % at 57.5 µM. actives 4.7% (n = 360,000). THP-1 LPS/ATP IL-1B secretion, AlphaLISA, 16 h; active compounds read low; in the data active = activity change below about -50%; inconclusive = mostly about -30% to -49%
#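 Secreted IL-1B measured by AlphaLISA bead assay after 16 h compound exposure of THP-1 cells; compounds (final up to 57.5 uM) added 1 h before LPS (250 ng/mL) and ATP (1.25 mM) stimulation; lower signal means less secretion.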
# Six1-Eya2 blk: inhibitors of human Six1/Eya2 interaction. Q15475+O00167. AlphaScreen GST-Six1/His-Eya2 binding, biochemical; active compounds read low. activity change, % (no concentration beside the values). actives 0.56% (n = 360,000); in the data active = activity change below about -65%; inconclusive = mostly about -30% to -63%
#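 AlphaScreen with GST-Six1 and His-Eya2 (5X mix: 250 nM and 500 nM), glutathione donor and nickel acceptor beads; buffer 50 mM Tris pH 8.0, 300 mM NaCl, 1 mM TCEP; 1 h at 37 C in the dark.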
# CtBP-E1A blk: inhibitors of CtBP/E1A interaction; activity change, % (concentration not given with the values); actives 0.49% (n = 340,000); AID 651724; AlphaScreen GST-E1A/His-CtBP binding, 1536-well; active compounds read low; in the data active = activity change below about -65%; inconclusive = mostly about -30% to -63%
#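 AlphaScreen with 125 nM GST-E1A and 125 nM His-CtBP (5X stocks) in Tris pH 8.0, 300 mM NaCl, BSA, Tween 20, TCEP. Compounds preincubated 2 h at 37 deg C, then glutathione donor/nickel acceptor beads added for 1 h at 37 deg C in dark.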
# TDP1 block: inhibitors of human tyrosyl-DNA phosphodiesterase TDP1. Q9NUW8. recombinant TDP1, AlphaScreen DNA substrate cleavage. Potency, µM (titrated, usually from 130 µM), for the others: top-dose activity change, negative = inhibition, usual class: inhibitors. actives 0.28% (n = 350,000); note: potency is the fitted concentration of half-maximal effect; nearly all actives have a fitted effect of over 40% in size
# Target sequence (Q9NUW8 whole entry, looked up): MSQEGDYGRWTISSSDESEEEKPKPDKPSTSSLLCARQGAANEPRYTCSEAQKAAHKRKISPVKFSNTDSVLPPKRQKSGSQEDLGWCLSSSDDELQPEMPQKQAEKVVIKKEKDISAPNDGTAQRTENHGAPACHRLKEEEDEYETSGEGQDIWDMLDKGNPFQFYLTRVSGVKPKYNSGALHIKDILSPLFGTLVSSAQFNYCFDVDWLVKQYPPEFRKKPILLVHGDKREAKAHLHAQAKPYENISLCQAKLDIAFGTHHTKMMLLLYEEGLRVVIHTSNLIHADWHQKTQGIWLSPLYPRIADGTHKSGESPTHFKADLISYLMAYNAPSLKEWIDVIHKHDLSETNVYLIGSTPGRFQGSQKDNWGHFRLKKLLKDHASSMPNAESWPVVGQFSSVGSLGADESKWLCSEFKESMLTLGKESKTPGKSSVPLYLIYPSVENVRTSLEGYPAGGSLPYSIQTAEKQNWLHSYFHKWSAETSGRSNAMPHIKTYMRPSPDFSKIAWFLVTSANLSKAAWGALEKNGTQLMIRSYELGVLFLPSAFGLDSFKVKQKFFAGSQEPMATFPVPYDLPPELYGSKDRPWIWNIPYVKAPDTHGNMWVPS
#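 Recombinant E. coli-expressed Tdp1 (1 nM) preincubated with compound 15 min at RT, then 5'-biotin/3'-phosphotyrosine-FITC DNA substrate (15 nM) added for 5 min. AlphaScreen beads (10 ug/ml) added, 10 min RT; tyrosine-FITC cleavage read as signal loss.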
# DT40 TDP1 CPT: growth inhibition of DT40 Tdp1-/-;hTDP1 cells with camptothecin (screen for TDP1 inhibitors); chicken DT40 Tdp1-/-;hTDP1 cells + 20 nM CPT, ATP luminescence, 48 h; Potency, µM (series often up to 46.2 µM), without a hit: at the highest dose activity change, negative = growth inhibition, most hits filed as inhibitors; actives 12% (n = 420,000); note: potency is the fitted concentration of half-maximal effect; nearly all actives have a fitted effect of over 55% in size
#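 Cell growth measured by CellTiter-Glo luminescence after a minimum 48 h, 37 C compound exposure with 20 nM CPT in Tdp1-knockout DT40 cells stably expressing hTDP1, seeded 400/well; qHTS titration format.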
# DT40 TDP1 no CPT: qHTS for Inhibitors of human tyrosyl-DNA phosphodiesterase 1 (TDP1): qHTS in cells in absence of CPT; actives 15% (n = 420,000); DT40 Tdp1-/- hTDP1 cells, no CPT, ATP luminescence, 48 h; AID 686978, 2013; Potency, µM (top dose mostly 46.2 µM), for inactives: top-dose activity change, negative = growth inhibition, actives largely listed as inhibitors; note: potency is the fitted concentration of half-maximal effect; nearly all actives have a fitted effect of over 55% in size
#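 A cellular qHTS used chicken DT40 cells lacking endogenous Tdp1 but carrying stably transfected human TDP1. Compounds were applied without camptothecin, and cell growth kinetics were judged by ATP-dependent luminescence after ≥48 hr.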
# The depositor's hits bear a star; ? = inconclusive; . = no result given; [ ] = remark or other dose. A selection: hits, their analogues and other compounds. The true share with any hit is near 18%. Unless noted, calls come from the whole dose curve; as a rule, active = well fitted curve in the direction sought with a large enough effect; inconclusive = small, poorly fitted or top-dose-only effect, or another doubt; inactive = no such curve, though single readings can be large; an effect the other way counts as inactive or inconclusive. % is set by controls: 0 for no effect and ±100 for the full control effect.
SMILES,IL-1B inflam inh,Six1-Eya2 blk,CtBP-E1A blk,TDP1 block,DT40 TDP1 CPT,DT40 TDP1 no CPT
CCn1c(N2CCN(S(=O)(=O)c3ccc(Cl)cc3)CC2)nc2ccccc21,-87*,-13,-5,2%,15µM*,15µM*
Cc1ccc(NC(=O)CC2S/C(=N/N=C3/NC(=O)CS3)NC2=O)cc1 (stereo not given),-4,-75*,-23,1%,-11%,-1%
CCOc1ccc(-c2ccc(SCC(=O)Nc3nnc(CC)s3)nn2)cc1,4,-11,11,2%,8%,4%
Cc1cccc2c1-c1sc(C(=O)NCCc3ccc(Cl)cc3)cc1CO2,.,.,.,-5%,13µM*,7.3µM*
CN1CCC(=NNC(=O)C(=O)NCc2ccccc2)CC1,15,5,7,2%,0%,-4%
Cc1cccc(NC(=O)Cn2cnc3ccc(S(=O)(=O)N4CCC(C)CC4)cc3c2=O)n1,-7,0,-2,11%,-9%,-8%
Cc1ccc(N2C(=O)N3[C@H](c4ccc(Br)cc4)[C@@H]4C(=O)N(C(C)(C)C)C(=O)[C@@H]4[C@]3(C)C2=O)cc1,-5,-5,0,.,?,-7%
CCCCNC(=O)Cn1c(=O)cc(C)c2c(C)nn(-c3ccc(CC)cc3)c21,.,.,.,2%,-16%,-18%
CC(CC(=O)Nc1ccc(Cl)c([N+](=O)[O-])c1)c1ccccc1 (stereo not given),-91*,-5,-4,-4%,?,?
CC(=O)c1ccc(NC(=O)CSc2nc(-c3ccc(C)cc3)nc3c2c(=O)n(C)c(=O)n3C)cc1,.,.,.,5%,-7%,11%
Nc1cc(-c2ccc(OC(F)(F)F)cc2)nn1-c1ccc(Cl)c(Cl)c1,-65*,-11,4,6%,?,?
O=C(c1ccccc1)c1sc(Nc2ccc3c(c2)OCO3)nc1-c1ccccc1,.,-12,-15,.,?,?
Cc1ccc(-c2nc3scc(CCNC(=O)Cc4ccc(Cl)cc4)n3n2)cc1,.,.,.,-3%,15µM*,18µM*
CCOC(=O)c1nnc2cc(-c3ccccc3)nn2c1C,8,-14,7,4%,-24%,?
Cc1noc(C)c1C(=O)Nc1ccc(S(=O)(=O)N2CCCCC2)cc1,4,0,1,1%,?,?
COc1ccc2cc1Oc1ccc(cc1)CC1c3c(cc4c(c3Oc3cc5c(cc3OC)CCN(C)C5C2)OCO4)CCN1C (stereo not given),.,.,.,15%[56.1 µM],.,.
O=C1C=CC(=O)N1c1ccc(-c2nc3ccccc3o2)cc1,-22,-5,8,.,1.8µM*,1.6µM*
CCOC(=O)Nc1ccc2c(c1)N(C(=O)N(C)C)c1ccccc1CC2,0,-3,-1,-1%,?,29µM*
OC(COc1ccc2cc(Br)ccc2c1)CN1CCCC1 (stereo not given),-5,-2,-5,5%,?,23µM*
CCN(Cc1ccccc1)C(=O)Cn1c(=O)n(-c2cccc(C)c2)c(=O)c2c1c1cc(OC)ccc1n2C,.,.,.,3%,12µM*,16µM*
CC(C)(C)NC(=O)C(C1CC1)n1c(=O)c(-c2cc3ccccc3[nH]2)nc2ccccc21 (stereo not given),-14,46,29,.,18µM*,?
COc1cc(OC)cc(C(=O)Nc2cc(-c3nc4cc(Cl)ccc4o3)ccc2Cl)c1,.,.,.,2%,.,.
O=C(Nc1cccc(-c2cccc(Cl)c2)c1)C1CCN(CC2CCOC2)CC1 (stereo not given),-25,1,-5,4%,?,?

# Screening results: PubChem BioAssay, National Center for Advancing Translational Sciences (NCATS)
